Assay results: PubChem BioAssay (NCI)
About 83,000 compounds went through this panel and 20% of them were active in at least one assay; those are over-represented in the sample as a whole.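 Note: values are percent growth. 100 is the growth of untreated cells, values between 100 and 0 indicate rising inhibition; between -100 and 0 indicates cell death.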 A number with no mark means an inactive call. The source made the active and inactive calls. Rule for the calls: active = growth percent below 10; inactive = the rest.

What was measured:
Assay in all cases: NCI-60 one-dose screen, 48 h (100 = growth as untreated, 0 = no growth, -100 = all killed)
Conditions in all cases: 10 µM
[1] = tested on: SK-MEL-2 melanoma
[2] = tested on: SN12C renal
[3] = tested on: UO-31 renal
[4] = tested on: TK-10 renal
[5] = tested on: ACHN renal
[6] = tested on: CAKI-1 renal
[7] = tested on: A498 renal
[8] = tested on: CCRF-CEM leukemia
[9] = tested on: MOLT-4 leukemia
[10] = tested on: SR leukemia
[11] = tested on: RPMI-8226 leukemia
[12] = tested on: OVCAR-8 ovarian
[13] = tested on: OVCAR-5 ovarian
[14] = tested on: OVCAR-4 ovarian
[15] = tested on: SK-OV-3 ovarian
[16] = tested on: IGROV1 ovarian
[17] = tested on: OVCAR-3 ovarian
[18] = tested on: HS 578T breast
[19] = tested on: NCI/ADR-RES ovarian

Row | Compound | growth [1] | growth [2] | growth [3] | growth [4] | growth [5] | growth [6] | growth [7] | growth [8] | growth [9] | growth [10] | growth [11] | growth [12] | growth [13] | growth [14] | growth [15] | growth [16] | growth [17] | growth [18] | growth [19]
1 | O=c1ccc2nc(-c3ccccc3)nn(-c3ccccc3)c-2c1 | 44.9% | 40.2% | -97.5% (active) | -95.9% (active) | -96% (active) | -90.9% (active) | 84.4% | -16.3% (active) | -37.9% (active) | -20.2% (active) | -8.63% (active) | -2.36% (active) | 102% | -40.7% (active) | 59.1% | 2.66% (active) | -98.1% (active) | 75.9% | 96.2%
2 | CCCCCCCCCCCCCCCC(=O)N1CCN(C)CC1 | 86.5% | 74.6% | 40.5% | 73.8% | 81.8% | 69.9% | 92.3% | 34.9% | 61.4% | -3.08% (active) | 71% | 86.3% | 86.3% | 87.6% | 84.9% | 52.3% | 86.8% | 90.1% | 90.3%
3 | COc1ccc(-c2nsc3c2NC(=O)CC3c2cccc(Cl)c2)cc1 (centres undefined) | -14.4% (active) | 47.8% | 36.8% | 34.9% | 49.9% | 18.4% | 17.8% | 13.8% | 18.2% | 7.99% (active) | 12.4% | 33.7% | 32.8% | 53.2% | 3.46% (active) | 39.2% | 11.4% | 37.6% | 15.7%
4 | Cc1ncc([N+](=O)[O-])n1CCOc1ccc(C(=O)/C=C/c2ccc(C(F)(F)F)cc2)cc1 | 81% | 77.9% | 40.6% | 72.4% | 80.7% | 81.3% | 74.5% | 27.5% | 28.3% | -13.2% (active) | 12.9% | 51.8% | 90% | 100% | 79.4% | 80.4% | 51.3% | 66.9% | 65.9%
5 | C[n+]1c(/C=C/c2c[nH]c3ccccc23)ccc2ccccc21 | 83.9% | 64.4% | 60.5% | 89.6% | 77.1% | 88.8% | 54.5% | 43.4% | 9.37% (active) | 18.2% | 40.7% | 39.7% | 75.6% | 54.8% | 64.6% | 72.4% | 68.1% | 103% | 100%
6 | COc1ccc(CCc2nc3cc(-c4c(C)noc4C)ccc3n2CCN2CCOCC2)cc1 | 49.6% | 31.2% | 4.71% (active) | 24% | -0.152% (active) | 57.2% | 58.6% | 42.7% | 73% | 39% | -5.7% (active) | 34.6% | 49.8% | 30.8% | 88.1% | 48.3% | 3.29% (active) | 50.2% | 57.1%
7 | c1ccc(OCCC[P+](c2ccccc2)(c2ccccc2)c2ccccc2)cc1 | -11.5% (active) | 10.4% | 63.8% | 18.1% | 66% | 76.6% | 12.1% | 1.67% (active) | 0.0403% (active) | -21.2% (active) | -27.6% (active) | 7.15% (active) | 29% | 8.32% (active) | 19.6% | 10.5% | 7.59% (active) | 43.3% | 93.3%
8 | COc1cccc(C(=O)NNc2nc(N3CCN(C4CCCCC4)CC3)nc(N3CCN(C(c4ccccc4)c4ccccc4)CC3)n2)c1 | 87.3% | 51.8% | 32.9% | 46.1% | 70.2% | 59.4% | 49.2% | 39.9% | 15.5% | -16.1% (active) | -11.5% (active) | 30.1% | 94.3% | 24.2% | 52.2% | 37.6% | 32.2% | 74.2% | 31.1%
9 | CCC(O)c1ccc(Br)cc1NC(=O)c1cccc(Cl)c1 (centres undefined) | 34% | 18.7% | -11.6% (active) | 41.9% | 15.6% | 7.99% (active) | 25.3% | 6.46% (active) | 10.1% | 8.25% (active) | 18.2% | 13.9% | 50.4% | 24.9% | 34% | 10.4% | 33.8% | 51% | 5.46% (active)
10 | Cc1nc(Nc2nc3ccccc3o2)nc(-c2cccc([N+](=O)[O-])c2)c1C(=O)Nc1ccc(F)c(Cl)c1 | -33.7% (active) | 7.04% (active) | 11.3% | 8.62% (active) | 12.9% | 9.69% (active) | -37.2% (active) | 22.8% | -23.7% (active) | -8.33% (active) | -41.4% (active) | 6.5% (active) | 33% | 16% | 10% | 40.3% | 6.94% (active) | 4.55% (active) | 3.88% (active)
11 | COc1ccc(C(=O)/C=C/c2cc(-c3ccc4c(c3)OCO4)n[nH]2)cc1OC | 84.4% | 60.3% | 44.4% | 62.8% | 76.3% | 38.1% | 41.9% | 21.6% | -9.67% (active) | -5.36% (active) | 4.4% (active) | 47.4% | 75.9% | 59.9% | 93.3% | 44.1% | 36.6% | 79.3% | 57.8%
12 | O=C(Nc1cccc(-c2nc3ccccc3[nH]2)c1)c1cccc(NC(=O)c2ccco2)c1 | 101% | 79.1% | 73.2% | 91.6% | 86% | 77.6% | 83.6% | 68.3% | 86.4% | 23.5% | 69.2% | 87.2% | 93.8% | 80% | 102% | 86.2% | 98.3% | 79.4% | 84.9%
13 | COCCNCC(O)Cn1c2ccc(Cl)cc2c2cc(Cl)ccc21 (centres undefined) | -79.4% (active) | -91.9% (active) | -20% (active) | 58.6% | 10.5% | 8.86% (active) | 62.6% | -23.2% (active) | 4.5% (active) | -19.9% (active) | -36.9% (active) | -69.9% (active) | -79.1% (active) | -97.3% (active) | 52.7% | -38% (active) | -46.3% (active) | -12.3% (active) | -6.15% (active)
14 | COc1ccc(C(C)=O)cc1N1C(=O)C2C(C1=O)C1(c3ccccc3)C(=O)C2(c2ccccc2)C(c2ccc(C)cc2)=C1c1ccc(C)cc1 (centres undefined) | -0.955% (active) | 26.2% | -4.71% (active) | 13.7% | 23.1% | 6.11% (active) | 54.1% | 8.66% (active) | 12.6% | 8.77% (active) | 17.2% | 14.5% | 55.7% | 26.2% | 32.2% | 9.07% (active) | 21.4% | 80.7% | 12.7%
15 | Nc1ccc(Sc2ccc3c4c2cccc4c(=O)n2c4ccccc4nc32)cc1 | 84.1% | 19.2% | 9.28% (active) | 78.6% | 22.1% | 5.9% (active) | 58.8% | 44.9% | -6.87% (active) | 16.1% | 50.2% | 50.7% | 85.8% | 74% | 53.9% | 34.5% | 77.8% | 59.6% | 56.6%
16 | COc1ccc(OC)c([N+](=O)[O-])c1C=O | 136% | 101% | -43.3% (active) | 154% | 92.5% | 72.2% | 59.2% | 41.4% | 66.8% | 37.2% | 75.1% | 97.8% | 107% | 105% | 101% | 101% | 101% | 89.6% | 113%
